# Source: PubChem
# The entries come from a sample that favours hits as a whole.
# HT1080 IDH1KD tx: kills HT-1080 cells with IDH1 knockdown | Potency, µM (top dose mostly 46.1 µM), hits mostly cytotoxic | HT-1080 IDH1 knockdown viability, ATP luminescence, 48 h | 360,000 tested, 2% active
#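 Luminescent ATP read-out (CellTiter-Glo, 10 min at room temperature) after 48 h compound exposure at 37 °C gave viability of IDH1-knockdown HT-1080 cells. Activity was normalised to DMSO and cell-free wells, then fitted as concentration-response curves.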
# HT1080-NT tox: kills 2HG-producing HT-1080-NT fibrosarcoma cells. Potency, µM (series often up to 46.1 µM), hits mostly cytotoxic. 360,000 tested, 1.6% active. HT-1080-NT fibrosarcoma viability, CellTiter-Glo ATP luminescence, 48 h;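 note: NT is the 2HG producing partner of a matched IDH1 knockdown line; nearly all actives have a fitted effect of over 55% in size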
#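 Viability of the 2HG-overproducing fibrosarcoma line after 48 hours of compound exposure at 37 degrees C was determined by luminescence with CellTiter-Glo, and concentration-effect curves were then fitted and categorized.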
# ALOX12 inh: ALOX12 (human) lipoxygenase inhibition; P18054; purified 12hLO, xylenol orange hydroperoxide absorbance; Potency, µM (series often up to 108 µM), actives largely listed as inhibitors; 580,000 tested, 1.1% active; AID 1671190
# Target sequence (P18054 whole entry, looked up): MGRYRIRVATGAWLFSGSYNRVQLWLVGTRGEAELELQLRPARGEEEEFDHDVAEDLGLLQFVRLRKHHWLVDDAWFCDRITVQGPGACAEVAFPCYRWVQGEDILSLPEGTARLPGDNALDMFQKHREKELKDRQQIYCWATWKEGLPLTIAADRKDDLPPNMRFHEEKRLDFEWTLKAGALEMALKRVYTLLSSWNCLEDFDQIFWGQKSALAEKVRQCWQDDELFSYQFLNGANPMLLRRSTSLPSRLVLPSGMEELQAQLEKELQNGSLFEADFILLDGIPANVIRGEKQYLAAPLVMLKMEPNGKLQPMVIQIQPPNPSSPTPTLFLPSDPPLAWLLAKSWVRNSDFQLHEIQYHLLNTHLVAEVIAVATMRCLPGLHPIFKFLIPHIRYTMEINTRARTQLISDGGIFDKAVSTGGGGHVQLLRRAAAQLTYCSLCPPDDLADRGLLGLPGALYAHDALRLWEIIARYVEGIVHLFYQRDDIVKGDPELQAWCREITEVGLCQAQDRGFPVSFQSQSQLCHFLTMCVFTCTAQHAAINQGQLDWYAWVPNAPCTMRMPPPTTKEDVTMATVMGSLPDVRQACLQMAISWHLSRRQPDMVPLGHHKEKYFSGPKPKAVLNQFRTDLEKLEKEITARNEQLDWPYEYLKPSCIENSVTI
#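 Purified human 12hLO at 150 nM in 25 mM Hepes, 0.01% Triton X-100, pH 7.0, preincubated 15 min at room temperature with compound. Reaction started with 40 uM arachidonic acid, 30 min at room temperature. Hydroperoxide measured by Fe-xylenol orange, 573/405 nm absorbance ratio.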
# TDP1 cell CPT: DT40-hTDP1 cell growth loss with CPT; Potency, µM (highest dose often 46.2 µM), most hits filed as inhibitors; 420,000 tested, 12% active; chicken DT40 Tdp1-/-;hTDP1 cells + 20 nM CPT, ATP luminescence, 48 h; note: nearly all actives have a fitted effect of over 55% in size
#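 Cell growth measured by CellTiter-Glo luminescence after a minimum 48 h, 37 C compound exposure with 20 nM CPT in Tdp1-knockout DT40 cells stably expressing hTDP1, seeded 400/well; qHTS titration format.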
# IL1B secr inh: blocks inflammasome-driven IL-1 beta release. THP-1 LPS/ATP IL-1B secretion, AlphaLISA, 16 h; active compounds read low. activity change, % at 57.5 µM. 360,000 tested, 4.7% active; in the data active = activity change below about -50%; inconclusive = mostly about -30% to -49%
#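 Secreted IL-1B measured by AlphaLISA bead assay after 16 h compound exposure of THP-1 cells; compounds (final up to 57.5 uM) added 1 h before LPS (250 ng/mL) and ATP (1.25 mM) stimulation; lower signal means less secretion.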
# DT40 TDP1 no CPT: qHTS for Inhibitors of human tyrosyl-DNA phosphodiesterase 1 (TDP1): qHTS in cells in absence of CPT; AID 686978, 2013; DT40 Tdp1-/- hTDP1 cells, no CPT, ATP luminescence, 48 h; 420,000 tested, 15% active; Potency, µM (doses to about 46.2 µM), most hits filed as inhibitors; note: nearly all actives have a fitted effect of over 55% in size
#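 Growth of hTDP1-complemented DT40 Tdp1-knockout cells is measured by ATP luminescence after at least 48 hr compound exposure at 37 °C, with DMSO substituting for the 20 nM CPT used in the parallel screen.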
# Hits are given with their value; . = inactive; ? = inconclusive; / = no result shown; [ ] = another dose, or the depositor's remark. Unless noted, calls come from the whole dose curve; as a rule, active = well fitted curve in the direction sought with a large enough effect; inconclusive = small, poorly fitted or top-dose-only effect, or another doubt; inactive = no such curve, though single readings can be large; an effect the other way counts as inactive or inconclusive.
SMILES,HT1080 IDH1KD tx,HT1080-NT tox,ALOX12 inh,TDP1 cell CPT,IL1B secr inh,DT40 TDP1 no CPT
Cn1c(=O)c2ccccc2n2c(CCl)nnc12,?,?,.,12µM,.,15µM
O=C(c1cc(-c2ccccc2)n[nH]1)N1CCc2c(nc3cc[nH]n3c2=O)C1,/,/,.,/,/,/
Cc1ccc(NC(=O)CN(C)S(=O)(=O)c2ccc3[nH]c4c(c3c2)CCCC4)c(Cl)c1,/,/,?,?,/,18.4µM
O=C(N/N=C/c1cccc(O)c1)C1CC1,/,/,.,/,/,/
Cc1ccc(CNC(=O)Cc2c(C)c3c(O)cc(C)cc3oc2=O)cc1,/,/,.,/,/,/
O=C(CN(c1ccc(Cl)c(C(F)(F)F)c1)S(=O)(=O)c1ccccc1)N1CCc2ccccc2C1,/,/,.,?,/,16.4µM
Cc1cccc(NC(=O)/C(C#N)=C/c2ccc[nH]2)c1C,.,.,.,11.6µM,.,?
CCc1ccccc1NC(=O)c1nn(Cc2ccccc2)c(=O)c2ccccc12,/,/,.,/,/,/
Cc1ccc(C)c(N2CCN(c3nc4ccccc4c(=O)n3-c3ccc(Cl)cc3)CC2)c1,/,/,?,5.8µM,/,20.6µM
Cc1[nH]nc2c1C(c1ccc(-c3ccccc3C#N)o1)C(C#N)=C(N)O2 (stereo not drawn),11.2µM,?,/,29.1µM,-55.6,20.6µM
Cc1ccc(Cl)cc1N1CCN(C(=O)c2cnn(C(C)(C)C)c2C2CCN(C(=O)OC(C)(C)C)CC2)CC1,/,/,.,25.9µM,/,?
CC1C(=O)N(Cc2cn(CCC3OCCCO3)nn2)CCS(=O)(=O)N1Cc1ccc(-c2ccncc2)cc1 (stereo not drawn),.,.,.,.,.,9.2µM
Cc1nn(C)c(C)c1NC(=O)COc1ccc(F)cc1Br,.,13µM,?,?,.,13µM
Cc1cccc(NC(=O)C2CCC(CNS(=O)(=O)c3ccc(Br)s3)CC2)c1 (stereo not drawn),/,/,.,26µM,/,16µM
Cc1ccc(Nc2nc(N)nc(CCl)n2)c(C)c1,?,5.8µM,.,6.5µM,-89,10µM
O=C(Nc1ccccc1N1CCOCC1)c1ccc(N2CCOCC2)c([N+](=O)[O-])c1,.,?,.,?,.,?
CC(C)(Oc1ccc(Cl)cc1)C(=O)NCc1n[nH]c(=O)c2ccccc12,.,.,.,20.6µM,.,?
O=C(NCc1cccc(Br)c1)c1cccn1-c1nnc(N2CCCCC2)s1,/,/,.,?,/,14.6µM
COc1ccccc1NC(=O)/C(C#N)=C/c1c[nH]c2ccccc12,/,/,.,/,/,/
CS(=O)(=O)N(CC(=O)Nc1ccc(Br)cc1)C1CCCCC1,?,?,.,?,.,23µM
C=CC(=O)Nc1cccc(Oc2ccnc(Nc3ccc(N4CCN(C)CC4)cc3)n2)c1,.,.,?,?,-101,16µM
Cc1ccc(-n2nc(-c3cccc(C)c3)c(C)c2-c2cccc(C)c2)cc1,/,/,.,/,/,/
O=[N+]([O-])c1ccc(CN2CCN(Cc3c[nH]c4ccccc34)CC2)cc1,?,.,?,?,-68.9,?
COCCNc1nc2cc(-c3ccc(C)cc3)sc2c(=O)n1C,.,.,.,?,.,?
O=C(NC1CCCCC1)c1ccc2ccccc2c1,.,.,.,.,.,?
SMILES,HT1080 IDH1KD tx,HT1080-NT tox,ALOX12 inh,TDP1 cell CPT,IL1B secr inh,DT40 TDP1 no CPT
CCC(CC)NC(=O)c1cnc2cc(C)nn2c1,/,/,.,/,/,/
COc1cc(-c2cc(O)c(-c3ccc4ccccc4n3)c(=O)[nH]2)cc(OC)c1OC,.,?,.,?,.,15µM
CC(NC(=O)Cc1cccs1)c1ccc2c(c1)OCO2 (stereo not drawn),.,.,.,.,.,.
O=C(NCCc1nc2ccccc2[nH]1)/C(=C/c1ccco1)NC(=O)c1ccccc1Br,.,.,.,?,.,?
CSc1ccccc1C(=O)Nc1ccc(F)cc1F,/,/,.,/,/,/
O=C(NCCSc1ccc(Cl)cc1)c1ccc2c(c1)OCCCO2,/,/,.,/,/,/
O=C(Nc1nnc(-c2ccccn2)o1)c1cccc(Cl)c1,.,.,.,?,.,?
CC(C)CCn1c(=O)c2sccc2n2c(CCCC(=O)NCCc3ccccc3)nnc12,/,/,.,15µM,/,15µM
COc1ccc(COc2cc(-c3cccc(OC)c3)nc3ccc(NC(=O)c4ccc(N(C)C)cc4)cc23)cc1,6.5µM,?,/,3.7µM,.,3.7µM
COc1ccccc1NC(=O)C1=C(C)Nc2nc(SCc3ccccc3)nn2C1c1ccccn1 (stereo not drawn),/,/,.,8.2µM,/,?
N#Cc1cccc(C(=O)NCCc2cccc3cccnc23)c1,/,/,.,/,/,/
CCNc1ccc(S(=O)(=O)N(C)C)cc1NCC(=O)Nc1ccc(F)c(Cl)c1,.,.,.,12µM,.,21µM
CN(C)C[C@@H]1CN(C2CCOCC2)C[C@H]1N,/,/,.,/,/,/
CCN(CC)CC#CCC(C)(c1ccccc1)c1ccccc1,?,?,.,?,?,16µM
Cc1ccc(C)c(NC(=O)c2cc3n(n2)CC(c2ccc(Cl)cc2)OC3)c1 (stereo not drawn),/,/,.,/,/,/
CCc1ccc(NC(=O)C(=O)NCC2CCCN2S(=O)(=O)c2ccccc2)cc1 (stereo not drawn),?,.,.,?,.,21µM
Cc1csc(NC(=O)c2cc(C)oc2C)n1,.,.,.,.,.,.
COc1ccc2[nH]c3c(c2c1)CCNC31CCN(C(=O)C2CCN2C2CCCCC2)CC1 (stereo not drawn),/,/,.,/,/,/
COc1ccc(C(=O)Nc2ccc3oc(=O)ccc3c2)c(OC)c1,/,/,.,/,/,/
O=S(=O)(CC(CN1CCCC1)N1CCCC1)c1ccc2ccccc2c1 (stereo not drawn),23µM,16µM,.,3.3µM,-107,4.6µM
COc1ccc(CN2CC(=O)N3[C@H]4c5ccc(OC)cc5OC[C@@H]4[C@H](c4ccccc4)[C@]3(C)C2=O)cc1,.,.,.,?,.,18µM
O=C(C1CC1)N1CCC(c2nc(-c3ccc4nc[nH]c4c3)no2)CC1,/,/,.,/,/,/
C1=CCC(c2nc(C3CCOCC3)nn2-c2cccnc2)C1,/,/,.,/,/,/
O=C(NCc1ccco1)c1ccc(Br)s1,.,.,.,.,.,.
Cc1cc(SCC#N)n2nc(C)c(-c3ccccc3)c2n1,.,.,.,.,-60,.
CCOc1ccc(NC(=O)CSc2nc3ccccc3c(=O)n2CCn2cc(Cl)cn2)cc1,/,/,.,/,/,/
COc1ccc(C(=O)Nc2nc3ccccc3n2CCOc2ccc(Cl)cc2)cc1,/,/,.,?,/,13µM
COc1cccc(C(=O)N2c3cc(C)ccc3OCC2C(C)(C)C)c1 (stereo not drawn),.,?,.,.,.,?
